The campaign covered roughly 420,000 compounds. About 64,000 (15%) were called active. Roughly 27% stayed inconclusive and do not appear here. Calls follow the shape of the dose curve; as a rule, active = well fitted inhibition curve with a large enough effect; inconclusive = small, poorly fitted or top-dose-only effect; inactive = flat fitted curve, though single readings scatter. A selection follows.
test: qHTS for Inhibitors of human tyrosyl-DNA phosphodiesterase 1 (TDP1): qHTS in cells in absence of CPT; conditions: DT40 Tdp1-/- hTDP1 cells, no CPT, ATP luminescence, 48 h; activity change, negative = growth inhibition: at 46.2 µM (top of the series); also: nearly all actives have a fitted effect of over 55% in size
How it was run: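 A cellular qHTS used chicken DT40 cells lacking endogenous Tdp1 but carrying stably transfected human TDP1. Compounds were applied without camptothecin, and cell growth kinetics were judged by ATP-dependent luminescence after ≥48 hr.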
% is scaled to controls: 0 for no effect and ±100 for the full control effect; potency is read from the fitted curve at half-maximal effect.

SMILES	activity change, negative = growth inhibition	Potency
O=C(NCCc1nnc2ccc(SCC(=O)N3CCOCC3)nn12)c1ccccc1	18.7% (inactive)	–
CC1(C)CC(=O)C2=C(C1)NCN(CCCN1CCOCC1)C2	-11.2% (inactive)	–
CCOc1ncccc1C(=O)Nc1ccc(S(=O)(=O)Nc2nc(C)cc(C)n2)cc1	-3.56% (inactive)	–
O=C(NCC1CC1)c1onc(CSc2ccccc2)c1C(=O)NCC1CC1	–	20.6 µM (active)
CCOC(=O)CNC(=O)CSc1nnc(-c2cccc(OC)c2)n1CC	-6.98% (inactive)	–
CCC1Oc2ccc(Cl)cc2N(CC(=O)O)C1=O (stereo not drawn)	-17.8% (inactive)	–
COc1cc(/C=C/C(=O)OCC(=O)NC(=O)NCc2ccccc2)ccc1OCC#N	-13.8% (inactive)	–
Cc1sc2nc(COC(=O)C(NC(=O)c3ccc(Cl)cc3Cl)C(C)C)[nH]c(=O)c2c1C (stereo not drawn)	-16.1% (inactive)	–
COc1ccc(N2CCN(CCCNC(=O)C3CCN(S(=O)(=O)N4CCOCC4)CC3)CC2)cc1	-21.8% (inactive)	–
O=C(O)c1ccc([N+](=O)[O-])cc1Sc1ccsc1	-9.07% (inactive)	–
O=C(O)C1C2C=CC(C2)C1C(=O)N1CCN(CCO)CC1 (stereo not drawn)	1.64% (inactive)	–
CC1(C(=O)NS(=O)(=O)c2ccccc2)CCN1C(=O)c1ccccc1 (stereo not drawn)	-0.114% (inactive)	–
Cc1noc(C)c1S(=O)(=O)N(C)C[C@H]1Oc2c(NC(=O)Nc3ccc4c(c3)OCO4)cccc2C(=O)N([C@H](C)CO)C[C@@H]1C	-22% (inactive)	–
Cc1noc(C)c1NC(=O)Nc1ccc2c(c1)C(=O)N([C@H](C)CO)C[C@H](C)[C@@H](CN(C)C(=O)Nc1ccccc1)O2	-1.47% (inactive)	–
CC(C)NC(=O)C(=O)NCCN1CCN(S(=O)(=O)c2ccc(Cl)cc2)CC1	-1.35% (inactive)	–
C#CCOCCOCCOCCNc1nc(N2CCN(C(=O)[C@H](Cc3ccc(O)cc3)n3cc(C(N)CC(C)C)nn3)CC2)nc(N2CCN(C(=O)[C@H](CCC(=O)O)n3cc(C(N)[C@H](C)CC)nn3)CC2)n1 (stereo partly drawn)	-3.33% (inactive)	–
CCCCc1nnc(NC(=O)CS(=O)(=O)Cc2ccccc2)s1	-15.5% (inactive)	–
Nc1ccc(-c2nnc(-c3ccccc3)o2)cc1	-8.88% (inactive)	–
COc1ccccc1NC(=O)C(C)OC(=O)CC1CCCC1 (stereo not drawn)	-0.667% (inactive)	–
COC(=O)c1ccc2nc(-c3cccc(Br)c3)c(Cc3ccccc3C(F)(F)F)n2c1	-18% (inactive)	–
CCOc1ccc(N(C(=O)c2snc(C(N)=O)c2N)C(C(=O)NCC2CCCO2)c2c[nH]c3ccccc23)cc1 (stereo not drawn)	–	3.66 µM (active)
CC(C)OCCCNC(=O)C1CC(=O)N(C2CCCCCCC2)C1 (stereo not drawn)	-2.8% (inactive)	–
O=C(OCC(=O)N1CCCC1)c1ccc(Cl)nc1	0.594% (inactive)	–

SMILES	activity change, negative = growth inhibition	Potency
COC(=O)N1CCC[C@@]2(CCN(C(=O)NC(C)C)C2)C1	-2.27% (inactive)	–
O=C(NC1CC1)c1ccc(-c2ccccc2)cc1	–	11.6 µM (active)
COc1ccc(C(C)=O)cc1COc1ccc(Cl)c(C)c1	–	9.2 µM (active)
CCCc1cc(=O)oc2c(C)c(OCC(=O)Nc3ccccn3)ccc12	-16% (inactive)	–
CC1CC(=O)N(CC(=O)Nc2cccc(Cl)c2)c2ccccc2S1(=O)=O (stereo not drawn)	-4.87% (inactive)	–
CC(=O)c1ccc(-n2nnnc2SCC(=O)N2CCN(C(=O)c3ccco3)CC2)cc1	-25.4% (inactive)	–
COc1ccc(OC)c(CNC(=O)CCc2nc(-c3cccs3)no2)c1	-7.21% (inactive)	–
CCOc1ccc(NC(=O)c2ccc(NC(=O)CN3C(=O)C(=O)N(CC(C)C)C3=O)cc2)cc1	-29.5% (inactive)	–
CCc1nn(CC(=O)N2CCN(c3cc(C)ccc3C)CC2)c(=O)c2cc3occc3n12	-16.9% (inactive)	–
COc1cc(OC)c(NC(=O)c2cnc(N3CCCC3)nc2C)cc1Cl	-19.9% (inactive)	–
OC(COCc1ccco1)CN1CCN(c2ccccc2)CC1 (stereo not drawn)	-2.82% (inactive)	–
Cc1noc(C)c1C(=O)N1CCOCC1	-9.18% (inactive)	–
NC(=O)C(=O)N/N=C/c1ccc([N+](=O)[O-])o1	–	15 µM (active)
CCOC(=O)C(CCOc1cccc(CC)c1)C(=O)OCC	-7.39% (inactive)	–
Cc1cc(C(=O)COc2ccccc2[N+](=O)[O-])c(C)n1-c1cccc(S(=O)(=O)N2CCOCC2)c1	–	23.1 µM (active)
Cc1nccn1-c1ccc(NC(=O)[C@H]2O[C@@H](n3ccc(=O)[nH]c3=O)[C@H](O)[C@@H]2O)cc1	–	inactive
CCCNc1ncnc2sc(C)c(C)c12	–	13 µM (active)
COc1ccccc1C(=O)NC(=O)COC(=O)C1CC1	–	inactive
CCC(C)NC(=O)Cn1c(=O)n(-c2ccc(Cl)cc2)c(=O)c2c3c(sc21)CCCC3 (stereo not drawn)	-29% (inactive)	–
COc1ccc(C(C(=O)NC2CCCCC2)N(C(=O)Cc2c[nH]c3ccccc23)c2ccccc2)cc1OC (stereo not drawn)	–	18.4 µM (active)
CCN(CC(=O)Nc1ccc(NC(C)=O)cc1)C(=O)CSC(=S)N1CCCC1	–	7.31 µM (active)
O=c1oc2ccccc2cc1-c1csc(Nc2ccc(O)cc2)n1	–	8.2 µM (active)
Cc1ccc(S(=O)(=O)N[C@H](CO)C(C)C)cc1	-8.67% (inactive)	–

SMILES	activity change, negative = growth inhibition	Potency
CC(C)CNC(=O)/C=C/C(=O)O	-14.9% (inactive)	–
CCC(C)n1[nH]c(=O)c2c(C)cc(C)nc21 (stereo not drawn)	-4.35% (inactive)	–
CC(C#N)OC(=O)c1cccnc1SCC(=O)Nc1ccc2c(c1)OCO2 (stereo not drawn)	-14.2% (inactive)	–
Cc1ccccc1NC(=O)NC1(C(=O)N2CCCC2)CCCCC1	-10.4% (inactive)	–
CN(C)C(=O)CSc1n[nH]c(-c2ccco2)n1	2.59% (inactive)	–
O=C(c1ccc2c(c1)N(Cc1ccccc1)C(=O)c1ccccc1S2(=O)=O)N1CCCC1	–	23.1 µM (active)
O=C(CSC1=Nc2ccccc2C2=NC(CC(=O)NCc3ccco3)C(=O)N12)NCc1ccco1 (stereo not drawn)	1.91% (inactive)	–
O=S(=O)(c1ccc(F)cc1)N1CCN(Cc2ccccc2C(F)(F)F)CC1	-14.4% (inactive)	–
Cc1ccnc(NS(=O)(=O)c2ccc(NC(=O)c3oc4ccc(F)cc4c3C)cc2)n1	16.5% (inactive)	–
Cc1cc(C)c2nc(N3CCCC3)c(C#N)cc2c1	-23.4% (inactive)	–
O=C(c1ccc(CSc2ccccc2)cc1)N1CCCCCC1	-26.1% (inactive)	–
CC(CC(=O)N1CCN(c2ccccc2)CC1)S(=O)(=O)c1ccc2c(c1)NC(=O)CS2 (stereo not drawn)	–	20.6 µM (active)
COc1ccc(N2CCN(C(=O)[C@@H](NC(=O)c3cc(OC)cc(OC)c3)C(C)C)CC2)cc1	–	8.2 µM (active)
COC(=O)C1(C)NC(c2ccccc2OC)C2C(=O)N(c3ccccc3)C(=O)C21 (stereo not drawn)	9.08% (inactive)	–
COc1ccccc1C(=O)NCCC(=O)NCC(c1ccco1)N1CCCCC1 (stereo not drawn)	-8.25% (inactive)	–
CCOC(=O)c1oc2ccccc2c1NC(=O)c1cccs1	2.22% (inactive)	–
O=C(/C=C/[C@H]1O[C@@H](n2cnc3c(NC(=O)c4ccccc4)ncnc32)[C@H](O)[C@@H]1O)NCc1ccccc1	-11.2% (inactive)	–
CCCCNC(=O)CCn1nc(-c2ccc(Cl)cc2)ccc1=O	-2.25% (inactive)	–
CCOc1c(Cl)cc(/C=N/O)cc1OC	-16.3% (inactive)	–
O=C(NCC(c1ccco1)N1CCc2ccccc21)c1cccc(F)c1 (stereo not drawn)	–	11.6 µM (active)
Cc1nc2ccccn2c1C(=O)NN=C1CCN(C)CC1	12% (inactive)	–
COc1ccc(S(=O)(=O)NCCCCOc2ccc(Cl)cc2)cc1	–	2.06 µM (active)

Reference: PubChem BioAssay AID686978 (National Center for Advancing Translational Sciences (NCATS), 2013)
